Screens deposited in PubChem BioAssay by Broad Institute.
Vif inh: HIV Vif self-association inhibitors, primary screen, imaging, HEK293T, single point; inhibition, % at 7.49 µM; actives 0.35% (n = 340,000); HEK293T cells, Vif self-association by quenched fluorescence, 24 h; AID 602346, 2012; in the data active means inhibition above about 50%, passing the limit was not always enough; inconclusive means no clear call, values can overlap the other calls; inactive means below about 31%
MITF TRPM1 HTS: activators of MITF-driven TRPM1 promoter reporter, primary screen, cell-based, SK-MEL-5, luciferase, single point. SK-MEL-5 TRPM1-promoter luciferase, 24 h; % of positive control, neutral wells = 0. activation, % at 12.5 µM. actives 0.75% (n = 300,000);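 active means mean activation of at least 80% with every replicate also reaching 80%; inconclusive means mean reaches 80% but some replicate falls short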;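 further: 0% = neutral control wells and 100% = parthenolide positive control wells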
esBAF inh: Bmi1 luciferase reporter increase in mESCs, primary screen, esBAF inhibitor project, mouse ES cells, Bmi1 luciferase knock-in, single point | AID 602393, 2012 | reporter increase, % at 12.5 µM | actives 2% (n = 350,000) | 24 h; 100% = twice the neutral-well signal; in the data active means activation above about 40%; inconclusive means no clear call, values can overlap the other calls;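 further: 0% = median of the plate's neutral control wells and 100% = double that signal; a rise in the Bmi1 reporter signal indicates esBAF inhibition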
Wnt bcat act: Wnt/beta-catenin pathway activators, primary screen, cell-based, plate reader, single point. Wnt/beta-catenin reporter cell assay, activator. activation, % at 9.35 µM. actives 1.2% (n = 300,000). AID 743398, 2014; in the data active means activation above about 30%, passing the limit was not always enough; inconclusive means no clear call, values can overlap the other calls;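 further: 0% = neutral control wells and 100% = positive control wells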
PvdQ inh: P. aeruginosa PvdQ acylase inhibitors, primary screen, biochemical, fluorescence, plate reader and imaging, single point; actives 0.063% (n = 340,000); AID 488965, 2010; inhibition, % at 10 µM; purified PvdQ acylase; PvdQ acylase [Pseudomonas aeruginosa LESB58]; in the data active means inhibition above about 30%, passing the limit was not always enough; inconclusive means no clear call, values can overlap the other calls;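 further: 0% = vehicle neutral wells and 100% = reference inhibitor wells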
Glyco luc inh: increase of ERlucT glycosylation luciferase signal, primary screen, N-linked glycosylation inhibitor project, D54 ERlucT cells, luminescence, set 2; D54 ERlucT glycosylation luciferase reporter, 24 h; percent of 100 nM tunicamycin response; reporter increase, % at 12.5 µM; actives 0.23% (n = 360,000); AID 588692, 2011;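 active means mean luciferase reporter signal, scaled so untreated is 0 and the glycosylation-blocking control 100, at or above a set limit in every replicate; inconclusive means mean reaches the limit but not every replicate does; inactive means mean below the limit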;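 further: luciferase carries N-glycosylation sites so blocking glycosylation raises the light; 0% = median of neutral control wells and 100% = median of 100 nM tunicamycin wells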
Numbers without * were called inactive; ? = inconclusive; . = no result given. Compounds with a hit are over-represented: about 2.9% of the library has one in this group of screens.

SMILES | Vif inh | MITF TRPM1 HTS | esBAF inh | Wnt bcat act | PvdQ inh | Glyco luc inh
O=C(CNC(=O)c1cccs1)N/N=C/c1ccccc1[N+](=O)[O-] | 28.5 | 75.3 | 59.9* | 8.9 | -1.9 | 0.6
C[C@@H](NC(=O)[C@@H]1[C@@H](CO)[C@@H]2Cn3c(cccc3=O)[C@@H]2N1CC1CCCC1)c1ccccc1 | . | . | 1.1 | . | . | .
O=C(NNC(=S)Nc1ccccc1)c1ccc(O)cc1 | -4.6 | ? | 77.8* | 56.7* | -10.3 | -0.3
Cc1ccc(NC(=O)c2ccccc2F)c(NC(=O)c2ccccc2F)c1 | -0.9 | . | 57.6* | 26.0 | -6.0 | -2.3
CCCN(C)C[C@H]1OCCCC[C@@H](C)Oc2ccc(NS(=O)(=O)c3cccs3)cc2C(=O)N([C@@H](C)CO)C[C@@H]1C | . | . | 5.6 | . | . | .
CCOC(=O)c1cccc(N/C=C/C(=O)c2ccc(OC)c(OC)c2)c1 | . | 25.2 | 52.6* | . | 7.9 | -1.7
O=C(N[C@H]1C=C[C@H](CC(=O)N2CCN(c3ccccc3)CC2)O[C@@H]1CO)c1ccccc1 | . | . | -0.3 | . | . | .
CCC(=O)N1CCn2c1nc1ccccc12 | . | 0.3 | 3.4 | 0.9 | -2.4 | -0.1
Cc1noc(C)c1S(=O)(=O)Nc1ccc2c(c1)CC(=O)N([C@@H](C)CO)C[C@@H](C)[C@H](CN(C)S(=O)(=O)c1ccccc1)O2 | . | . | -1.9 | . | . | .
O=C(NCc1ccccn1)c1ccc2ccccc2n1 | -2.9 | 12.5 | 6.3 | 9.3 | -10.7 | 3.3
Cc1ccc(C(=O)N2c3ccccc3CC2C)o1 (stereo not drawn) | 1.3 | 51.1 | 9.7 | 12.9 | -7.9 | -5.0
COc1ccc(C(=O)Nc2cccc(C)c2)cc1 | 1.1 | . | 13.5 | 58.0* | -4.7 | -8.0
Cc1ccc(NCc2nc3ccccc3n2C)c(C)c1 | -4.7 | -16.2 | -17.4 | 39.7* | -1.4 | -19.8
Cc1nn2cc(-c3ccc(Cl)cc3)nc2s1 | -5.2 | . | -2.3 | 71.3* | -9.2 | -13.4
c1csc(-c2ccc3ccccc3n2)c1 | 1.9 | 59.0 | 43.4* | 20.4 | -4.6 | 1.8
Cc1ccnc2nc(C(=O)Nc3cc(Cl)ccc3N3CCOCC3)nn12 | -5.2 | 0.8 | 2.8 | . | -9.7 | 41.0*
O=C(C[C@@H]1CC[C@@H]2[C@H](COC[C@@H](O)CN2Cc2nccs2)O1)NCc1ccc(Oc2ccccc2)cc1 | . | . | 17.7 | . | . | .
O=C(OCC(=O)c1ccc[nH]1)c1ccc(Br)cc1 | 3.0 | . | -9.3 | 1.5 | 15.4 | 1.3
CC1CC1C(=O)OCc1cc(=O)n2cc(Br)ccc2n1 (stereo not drawn) | . | 79.5 | 46.9* | 41.1* | 9.2 | -6.2
COc1cc(NC(=O)C/C(C)=N/NC(=O)Cc2ccc(Cl)cc2)c(OC)cc1Cl | 72.8* | -3.1 | -0.7 | . | -16.4 | -0.3
O=C(COc1cc(O)c2c(=O)cc(-c3ccccc3)oc2c1)c1ccccc1 | 3.4 | 25.0 | 26.8 | . | -16.5 | 2.2
CCOC(=O)c1ccc(N2Cc3ccccc3C2=NC(=O)c2ccncc2)cc1 | -1.7 | 102.2* | . | 46.3* | ? | -1.2
Cc1cccc(-c2noc(CCc3ccccc3)n2)c1 | 1.1 | . | 63.4* | ? | -12.9 | -0.4
COc1ccc(/C=C/C(=O)c2ccccn2)cc1 | 10.0 | 37.6 | . | 74.9* | -15.1 | 2.1
C[C@H](CO)N1C[C@H](C)[C@H](CN(C)Cc2ccc3c(c2)OCO3)OCCCC[C@H](C)Oc2ccc(NS(=O)(=O)c3cccs3)cc2C1=O | . | . | 0.2 | . | . | .
SMILES | Vif inh | MITF TRPM1 HTS | esBAF inh | Wnt bcat act | PvdQ inh | Glyco luc inh
CCCCc1nc2cc(C(=O)NCc3ccccn3)ccc2o1 | 2.8 | 5.9 | -2.4 | 1.9 | 6.3 | -3.1
COc1cccc(CN2CCCCN3[C@H](C2)[C@H](c2ccc(-c4cccnc4)cc2)[C@@H]3CO)c1 | . | . | 3.6 | . | . | .
C=CCNc1nc(-c2ccc(Cl)cc2)cs1 | 15.6 | 134.2* | . | . | 0.1 | -4.5
COc1ccc2nc(N(CCN(C)C)C(=O)c3ccc4ncsc4c3)sc2c1 | -8.2 | . | 80.6* | ? | . | -1.9
O=C(Nc1ccc(Br)c(C(F)(F)F)c1)c1ccccc1 | -4.4 | 29.8 | . | -0.2 | -7.7 | -5.7
O=C(Cn1cc(C(=O)C(=O)N2CCOCC2)c2ccccc21)Nc1cccc(C(F)(F)F)c1 | 70.2* | . | -6.2 | -2.7 | . | 1.4
CO[C@@H]1CN(C)C(=O)c2ccc(NC(=O)C3CC3)cc2OC[C@H](C)N(Cc2cccnc2)C[C@@H]1C | . | . | 26.7 | . | . | .
NC(=O)c1c(NC(=O)c2ccco2)sc2c1CCC2 | . | 61.8 | 103.1* | . | -1.5 | 1.8
CO[C@H]1CN(C)C(=O)c2ccc(NC(C)=O)cc2OC[C@@H](C)N(C(=O)C2CCCCC2)C[C@H]1C | . | . | -0.1 | . | . | .
CC(=O)c1cccc(-c2ccnc3c2CC(C(=O)NCc2ccco2)O3)c1 (stereo not drawn) | 54.2* | . | -2.5 | -1.9 | . | 31.7*
CO[C@H]1CN(C)C(=O)c2cc(NS(C)(=O)=O)ccc2OC[C@@H](C)N(C(=O)CN(C)C)C[C@H]1C | . | . | -1.6 | . | . | .
O=C(Cc1ccc(Cl)cc1)NC1CC1 | 70.8* | 13.0 | -3.1 | -1.2 | -1.6 | 0.7
Cc1cccc(NCc2nc3ccccc3n2C)c1 | 3.8 | 36.8 | 60.7* | . | -11.1 | 0.0
Cc1ccc(N2Cc3ccccc3C2=O)cc1 | -0.9 | 2.6 | -20.9 | 11.6 | 5.4 | -13.9
CCOc1ccc(CNc2nc3ccccc3n2C)cc1 | 0.1 | 33.4 | 15.1 | 14.8 | 28.4 | -1.9
NC(=O)c1cc(Cc2ccccc2)sc1NC(=O)c1ccco1 | -1.6 | 118.2* | 85.4* | 27.2 | -14.7 | -1.7
Cn1c(=O)c(/C=C/c2ccc(F)cc2)nc2ccccc21 | 1.8 | 24.6 | . | 27.2 | -5.5 | -2.9
Cc1ccc(S(=O)(=O)O/N=C2\CCCc3ccccc32)cc1 | . | -12.1 | -8.0 | . | -9.5 | 3.1
Nc1c(C(=O)Nc2ccc3c(c2)OCCO3)nnn1CCc1ccccc1 | 1.9 | 12.4 | 66.5* | 12.1 | -9.7 | 17.7
